# PNC inhibitor: inhibitors of perinucleolar compartment assembly. PC3M PTB-GFP, PNC prevalence imaging, 16 h; active compounds read low. activity change (PNC), negative = inhibition, % at 10 µM. 3.1% of 140,000 active. AID 2417;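 active = readout at or below -70, meaning at least 70% loss of cells showing the perinucleolar compartment, a nuclear body marking cancer cells; inconclusive = readout between -30 and a set limit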;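 also: plate controls were DMSO wells for no effect and camptothecin positive control wells for full effect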
#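 Read-out is percentage of cells bearing a perinucleolar compartment, from automated 20x imaging of fixed, Hoechst-stained PC3M PTB-GFP cells. Cells were seeded 4 h, then exposed 16 h to compound (23 nl of library stock) in duplicate plates.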
# ALDH1A1 block: inhibitors of human aldehyde dehydrogenase 1A1; Potency, µM (series often up to 75.3 µM), for the others: at the top dose activity, negative = inhibition, most hits filed as inhibitors; Purified ALDH1A1, NADH fluorescence, propionaldehyde substrate; 7.3% of 220,000 active; P00352;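 also: potency is read from the fitted curve at half-maximal effect; plate controls were no enzyme wells and a reference inhibitor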
# Target sequence (P00352 whole entry, looked up): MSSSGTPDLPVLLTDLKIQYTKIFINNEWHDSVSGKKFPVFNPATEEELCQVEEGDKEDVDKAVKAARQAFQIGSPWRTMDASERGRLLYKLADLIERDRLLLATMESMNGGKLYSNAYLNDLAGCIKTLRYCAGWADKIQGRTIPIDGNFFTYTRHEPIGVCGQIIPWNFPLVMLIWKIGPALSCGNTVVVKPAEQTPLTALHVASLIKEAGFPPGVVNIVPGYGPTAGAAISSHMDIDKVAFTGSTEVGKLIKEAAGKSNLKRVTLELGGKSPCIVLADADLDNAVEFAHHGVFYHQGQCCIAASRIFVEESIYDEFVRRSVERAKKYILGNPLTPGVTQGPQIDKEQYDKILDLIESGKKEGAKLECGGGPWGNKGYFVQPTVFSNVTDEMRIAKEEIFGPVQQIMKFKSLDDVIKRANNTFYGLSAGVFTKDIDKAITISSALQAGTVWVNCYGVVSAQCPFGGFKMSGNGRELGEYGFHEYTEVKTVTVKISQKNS
# HPGD block: blocks human HPGD enzyme activity. P15428. Potency, µM, without a hit: top-dose activity change, negative = inhibition, most hits filed as inhibitors. AID 894. purified HPGD, NADH fluorescence kinetic, PGE2 substrate. 4.3% of 150,000 active; also: potency is read from the fitted curve at half-maximal effect
#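 NADH formation kinetics: reaction with 30 uM PGE2 and 1 mM NAD+ (final), 20 nM enzyme, Tris-HCl pH 8 with Tween 20, after 15 min compound preincubation at room temperature. Fluorescence change, last versus first of five reads.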
# * = called active by the depositor; ? = inconclusive; / = no result shown; [ ] = dose if it differs, or a comment. Only some compounds are listed: those with a hit (about 11% of all), similar ones and a draw of the others. Unless noted, calls follow the shape of the dose curve; as a rule, active = well fitted inhibition curve with a large enough effect (not every such curve was filed as active); inconclusive = small, poorly fitted or top-dose-only effect, or another doubt; inactive = no such curve, though single readings can be large or run the other way. Unless noted, % is scaled to controls: 0 for no effect and ±100 for the full control effect.
SMILES,PNC inhibitor,ALDH1A1 block,HPGD block
CS(=O)(=O)c1ccc(-c2cc(Br)sc2-c2ccc(F)cc2)cc1,/,-10%,?
Cc1[nH]c2ccccc2c1C1=NNC(=Nc2ccc(F)cc2)SC1,-1,20µM*,-4%
O=C(COC(=O)CCCc1c[nH]c2ccccc12)Nc1ccc2c(c1)OCO2,14,-16%,-12%
CC1(C)CC(=O)C2=C(C1)N(c1ccc(Cl)cc1)C(=O)C2(O)C(F)(F)F (stereo unspecified),?,7%,-14%
CC(C)NC(=O)c1ccc2c(c1)nnn2C,6,1%,-4%
CCOC(=O)C1CCN(C(=O)c2cccc(NS(=O)(=O)c3ccc(F)c(F)c3)c2)CC1,/,3%,/
COc1ccc(Cl)cc1NC(=S)NNC(=O)c1cccs1,/,10µM*,/
COc1ccc(NC(=O)CSc2nnc(-c3cccs3)n2-c2ccccc2)cc1,-2,4%,-7%
CCCCN(C)C/C(O)=C(\C#N)c1nc(-c2ccccc2)cs1,-9,1%,-8%
CSc1ncccc1C(=O)NC(C)C1CC2CCC1C2 (stereo unspecified),/,-3%,/
CNS(=O)(=O)c1cccc(C(=O)OCC(=O)Nc2ccc(OC)cc2[N+](=O)[O-])c1,/,-2%,/
CC(C)CNC(=S)NC(=O)c1ccc(F)cc1,?,?,-10%
Cc1ccc(S(=O)(=O)/N=S(\C)CC2CC2(Cl)Cl)cc1 (stereo unspecified),-18,10µM*,-12%
COC(=O)c1cc(C)nc(Sc2ccccc2N)n1,/,3.5µM*,/
CCOC(=O)C1C(c2ccc(O)c(OC)c2)NC(=S)NC1(O)C(F)(F)F (stereo unspecified),16,?,2%
O=C(NC1CCCC1)C1CCN(c2nccs2)CC1,-6,1%,14µM*
COc1ccc(-c2nc3c(c4c2C[C@H](c2ccccc2)OC4)CN(C(=O)N[C@@H](C)c2ccccc2)CC3)c(C)c1,/,3.5µM*,-13%
Cc1ccccc1OCCSc1nc2ncnc(N)c2[nH]1,/,4%,/
COC1=CC(=O)OC12CCCCC2,-24,2%,-10%
COc1ccc(CCNC(=O)CC2SC(=NCCc3ccccc3)NC2=O)cc1OC (stereo unspecified),?,14µM*,-1%
Cc1ccc(N/C(N)=N/c2nc(C)cc(N3CCCCC3)n2)c(C)c1,/,-1%,/
COc1cc(OC)c(OC)cc1C#N,/,6%,/
CCOC(=O)C1=C(C)NC(=O)NC1c1ccc(NC(C)=O)cc1 (stereo unspecified),8,-3%,-1%
CCC[C@@H]1C[C@@]1(CCC)C(NC(=O)OCc1ccccc1)c1ccc(-c2ccccc2)cc1 (stereo partly specified),/,1%,-10%
CN(Cc1ccccc1)C1CC(=O)N(c2ccc(C(=O)O)cc2)C1=O (stereo unspecified),-2,28µM*,-6%
SMILES,PNC inhibitor,ALDH1A1 block,HPGD block
COc1ccc(CCN2C(=O)c3cccc4c(C(=O)N5CCCCC5)ccc(c34)C2=O)cc1OC,17,10µM*,13µM*
CC(C)C(=O)c1cn(CC(=O)NCc2ccc3c(c2)OCO3)c2ccccc12,210,?,-17%
O=C(c1cc(-c2ccc(Cl)cc2Cl)on1)N1CCN(C(=O)c2ccco2)CC1,-9,2.8µM*,10µM*
Cc1ccc(C(C)C)c(OC(=O)/C=C/c2ccccc2)c1,-4,4%,-9%
CC(C)(C)NC(=O)CSc1nnc(NC(=O)CCn2cnc3ccccc3c2=O)s1,-122*,15%,-18%
O=c1cc(-c2ccc(O)c(-c3c(O)cc(O)c4c(=O)cc(-c5ccc(O)cc5)oc34)c2)oc2cc(O)cc(O)c12,-21,?,14µM*
CCCCN1C(=O)C2C3C=CC(C2C1=O)C1C2C(=O)N(CCCC)C(=O)C2C31 (stereo unspecified),?,6%,-8%
Cc1ccc(CNC(=O)Nc2cccs2)cc1,?,?,-23%
Cc1ccc(NC(=O)Cn2cnc3c(oc4nc5c(cc43)COC(C)(C)C5)c2=O)cc1,-84*,-4%,-4%
CCOc1nc(-c2ccccc2)ccc1-c1noc(-c2ccco2)n1,-100*,11%,?
COc1ccc(C2C(C(=O)N3CCN(c4ccccc4)CC3)c3ccccc3C(=O)N2C)cc1 (stereo unspecified),-100*,2.2µM*,-18%
Cc1ccc(Cn2nnc3c(=O)[nH]c(C4CCCN(C(=O)Nc5ccc(F)cc5F)C4)nc32)cc1 (stereo unspecified),27,?,-20%
O=C1COc2ccc(N3C(=O)C=CC3=O)cc2N1,/,6.3µM*,/
O=C(O)CSC1=NCCN1,/,20%[13.5 µM],-6%
COc1cc(NC(=O)c2ccccc2Cl)c(OC)cc1NC(=O)CN1CCCCC1,/,9%,/
Cc1ccc(N2C(=O)CN(Cc3sccc3C)C2=S)cc1C,-26,?,3.2µM*
S=c1[nH]nc(-c2ccccc2)c2ccccc12,/,8.9µM*,/
NC(=S)N/N=C\c1c(OCc2ccccc2Cl)ccc2ccccc12,/,-5%,/
CC(C)=CC(=O)Nc1ccc(OCc2ccccc2)cc1,/,-3%,/
Cc1ccccc1CSCC(=O)NC(=O)NCc1ccco1,-95*,25µM*,-29%
CC(C)(C)C1CCC(=NNC(=O)c2cc3c(s2)CCCC3)CC1 (stereo unspecified),28,4µM*,-16%
O=C(/C=C/c1cccs1)c1ccc(N2CCOCC2)cc1,/,-14%,/
COc1ccc(-c2oc3cc(OC)c(O)c(OC)c3c(=O)c2OC)cc1O,/,0%,/
CC(=O)NN1C(=O)/C(=C\c2ccccc2)SC1=S,60,15%,-4%
O=C(c1ccc2c(c1)OCO2)C1CCCN(C(=O)c2cnn(Cc3ccccc3)c2)C1 (stereo unspecified),/,25µM*,/
SMILES,PNC inhibitor,ALDH1A1 block,HPGD block
O=C(c1cnn(C(=O)COc2ccc(Cl)cc2)c1)c1ccccc1O,?,4.5µM*,-17%
COc1ccc(NC(=O)Nc2ccc(C(=O)N3CCOCC3)cc2)c(OC)c1,/,12%,/
CCOC(=O)CSC1=C(C#N)C(c2ccc(C)cc2)C2=C(CCCC2=O)N1 (stereo unspecified),-13,?,-25%
CCN(CC)C(=O)COc1ccc(C=O)cc1OC,88,?,-11%
NCCN,/,5%,0%
Cc1[nH]n(-c2ccccc2)c(=O)c1/C=N/NC(=O)C(C)C,/,25µM*,/
Cc1ccccc1C(=O)/C=C1\NC(=O)CS1,-14,25µM*,16µM*
Nc1ccc(C(=O)N(CCO)CCO)cc1,/,-1%,/
O=C(CSc1nnc(COc2cccc3cccnc23)o1)N1CCCC1,/,4%,/
O=C(O)c1[nH]nc2c1COc1ccccc1-2,?,?,-22%
S=c1[nH]c(-c2ccc(Br)cc2)cn1CCc1ccccc1,/,5%,/
